The campaign covered roughly 69,000 compounds. About 8,600 (12%) showed an effect of 50% or more. The full list was thinned out, with strong results kept by preference.
test system: Plasmodium berghei; assay: Screen against P. berghei liver stage (PbLuc), transformed with Luciferase, at 10uM; format: functional, HepG2; conditions: tested at 10 uM

SMILES	INHIBITION [%]
Cc1nn(CCO)cc1CN1CCC(N2CCC(O)CC2)CC1	50.5
CC(c1ccc2c(c1)OCCO2)N(C)C(=O)c1ccnnc1 (stereo not given)	-4.21
COc1cc(N2CC[C@@H]3OCCN(C)[C@H]3CC2)ncn1	39.4
Cc1noc(C2CCC3(CCN(C(=O)C4CCOCC4)CC3)O2)n1 (stereo not given)	32.2
Cc1ccsc1CNCC1CCCN1c1cccnn1 (stereo not given)	-36.25
CC(C)c1ccc2c(c1)C1(CC(=O)Nc3[nH]ncc31)C(=O)N2C (stereo not given)	17.7
CC(NC(=O)NCCn1ccnc1)c1ccc2c(c1)CCC(=O)N2 (stereo not given)	-15.5
COCC1CCN(c2cc(C3CN(C)CCO3)nc(C)n2)CC1 (stereo not given)	23.9
CN(CCN1CCCCCC1)c1nccc(N2CCC(O)C2)n1 (stereo not given)	27.6
CCOCC1CN(Cc2ccc(F)cc2)Cc2nn(C)cc21 (stereo not given)	41.6
COc1ccc(Nc2nc3c(C)nn(C)c3c(=O)n2C)cc1	9.04
O=C(c1ccc(COc2ccccc2Cl)o1)N1N=CCC1(O)C(F)(F)F (stereo not given)	4.66
COc1ccc2c(ccn2CCC(=O)NCCCC(=O)O)c1	24.7
Cc1nn(C)c(N(C)C)c1CNCc1cccnc1	40.7
NC(=O)C(NC(=O)COC1CCCC1)c1ccccc1 (stereo not given)	45.3
Cc1cccc(CN2CCc3nnc(CO)n3CC2)n1	27.4
Cc1nc(C)n(C2CCCN(C(=O)c3cscn3)C2)n1 (stereo not given)	60.2
c1c(CN2CCCC2)nc2n1CCN(C1CCOCC1)C2	54.4
COc1ccc(CN(Cc2c[nH]cn2)CC2CCCO2)c(OC)c1 (stereo not given)	25.6
Cc1csc(CN2CCC3(CC2)COC(COc2ccccn2)C3)n1 (stereo not given)	47.5
Cn1ncc2c(=O)[nH]c(CN3CCCC3Cc3ccc(F)cc3)nc21 (stereo not given)	-5.07
CCNC(=O)[C@@H]1C[C@H](NC(=O)c2cc(CC)n[nH]2)CN1Cc1ccsc1	-20.5

SMILES	INHIBITION [%]
CS(=O)(=O)N1CCCn2nc(CNc3cc(C#N)ccn3)cc2C1	23
Cc1c[nH]c(CN2CCC3(CCCN(Cc4ccc(F)c(F)c4)C3)C2)n1 (stereo not given)	42.2
O=C(Nc1nncs1)NC1CCCc2c1cnn2CCO (stereo not given)	21.7
O=C(N1CCOCC1)N1C[C@@H]2CC[C@H]1CN(C1Cc3ccccc3C1)C2	-43.5
COCCN1CCO[C@H]2CN(Cc3cc[nH]n3)C[C@H]21	40.3
CN(C(=O)Cn1nnnc1C(C)(C)C)c1ccccc1	50.8
Cc1ccc(CN2CCC3(CC2)CC(c2cccnc2)CO3)s1 (stereo not given)	50.1
O=C(NC1CC1)N1CCc2ccc(=O)n(CC3CC3)c2CC1	-55.2
Cc1csc(N2CCN(C(=O)c3ccc(C)s3)CC2)n1	2.3
O=C(Nc1ccc(I)cc1C(=O)NCCN1CCOCC1)c1ccco1	52.2
COCC(C)Nc1ccc(-c2nc(Cc3ccc(F)cc3)no2)cn1 (stereo not given)	49
CN(C)C[C@@H]1CN(C2CCN(c3ccccc3Cl)CC2)C[C@@H]1CO	22.3
O=S(=O)(c1ccccc1)N1CCC2(CCCN2Cc2cccnc2)C1 (stereo not given)	55.5
O=C(O)CNC(=O)Cc1csc(-c2ccccc2F)n1	32.8
O=C(c1ccc(-c2ccsc2)nc1)N1CCCN(C2CCCCC2)CC1	14.4
CC(=O)NCC1CCC2(CCN(c3ncc(C(C)=O)c(C)n3)CC2)O1 (stereo not given)	56.7
CC(C)Cc1cc(NC(=O)c2ccccn2)n(C)n1	37.4
Clc1cccc(C(NCc2ncc[nH]2)c2ccccn2)c1 (stereo not given)	83.2
O=S(=O)(C1CC1)N1CCO[C@H]2[C@H](OCC3CC3)CC[C@@H]21	-2.35
CC(C)(CN)NS(=O)(=O)c1cccc(F)c1F	19
CCc1noc(CCC(=O)N2CCC(c3ccn[nH]3)C2)n1 (stereo not given)	10.97
c1ccc(N2CCOCC3(CCCN(c4nccs4)C3)C2)nc1 (stereo not given)	19.8

SMILES	INHIBITION [%]
Cc1nnc(SC2CCc3ccccc3NC2=O)n1C (stereo not given)	38.1
CC(C)=CCN1C(=O)[C@@H]2CC[C@H]1CN(c1ncccc1C(N)=O)C2	49.7
Cc1nc(CN(C)S(=O)(=O)c2ccc(F)cc2Br)no1	18.9
COc1c(C2CCCN2Cc2csc(C(C)C)n2)c(C)nn1C (stereo not given)	20.1
Cc1ccccc1S(=O)(=O)NC(=O)C1(c2ccccc2)CCC1	35.2
CC(C)(C)c1nc(CN2CCOC(Cn3cccn3)C2)no1 (stereo not given)	-29.1
CCc1noc(CCCC(=O)N2CCCC(c3ccn[nH]3)C2)n1 (stereo not given)	42.8
COc1cc(C(=O)NS(=O)(=O)c2cccc(C#N)c2)cc(OC)c1Br	34.7
O=C(NCC1CCOC1)Nc1ccc(OCC(F)(F)F)nc1 (stereo not given)	23.2
COCCOc1cccc(C(=O)N2CCCC(n3ccnc3C)C2)c1 (stereo not given)	44.3
COCCn1c(=O)n(Cc2ccccc2C)c2cc(C(=O)O)ccc21	29
COc1cccc(CNCc2cccnc2)c1	13.7
Fc1ccccc1CN1C[C@@H]2OCCN(c3ncccn3)[C@@H]2C1	42.7
O=C1CC2(CCN(c3nncs3)C2)CN1c1ccc2c(c1)OCCO2 (stereo not given)	-7.29
Cc1nc(CN2CCN(C(=O)COCc3ccccc3)CC2)no1	4.2
COc1ccc2c(c1)ncn2C[C@]1(O)CCCN2CCCC[C@@H]21	58.5
CC1COCCN1C(=O)NCCCn1ccnc1 (stereo not given)	24.8
Cc1cnn(CC(=O)N2CCC(Nc3ccc(C)nn3)CC2)c1	39.95
CCC(C)NC(=O)c1snnc1-c1ccc(OC)cc1 (stereo not given)	74
CN1CCC/C1=N\S(=O)(=O)c1ccc(NC(=O)c2ccc(F)cc2)cc1	41.4
CSc1nccc(N2CCC(=O)N(CC3CC3)C(C(C)C)C2)n1 (stereo not given)	7.43
Cc1ccc(-n2cc(C(=O)NCC(C)Cn3cccn3)nn2)cc1 (stereo not given)	27.6

SMILES	INHIBITION [%]
CC(NC(=O)Nc1nccs1)C(=O)NC1CCCC1 (stereo not given)	40.2
Cc1noc(CN(Cc2cccc(C#N)c2)Cc2cccs2)n1	1.98
COc1cc(C(=O)NS(=O)(=O)c2cc(Cl)sc2Cl)ccc1OC(F)F	93.6
COc1cccc(C2(C(=O)NC3CCc4nccn4C3)CCCC2)c1 (stereo not given)	34.6
Cc1ncc(C)c(N2Cc3cnn(Cc4ccc(F)cc4)c3C2)n1	32.5
O=C(c1ccc[nH]1)N1CCCn2c(CNC3CCC3)nnc2C1	45.7
CCN1CCCC1CN(Cc1ccoc1)CC1CCN(CCOC)CC1 (stereo not given)	53.7
CC(C)c1noc(OCC(=O)N(C)C(C)C)n1	-13.6
Cc1nc(C)n(CC2CN(Cc3nccs3)Cc3nccn3C2)n1 (stereo not given)	8.03
Cc1nsc(N2CCCN(C(=O)CCc3ccsc3)CC2)n1	15.7
N#Cc1ccc(C(=O)N2CC[C@H]3[C@@H]2CCC(=O)N3c2cccnc2)cc1	23.9
Cc1cc(C(=O)CN2CCN(c3cnccn3)CC2)c(C)n1C(C)C	17.7
COCCN(Cc1ccc(F)cc1Cl)C(=O)c1cnn(C)c1C	80.2
CCN1CCC(CC(=O)N(C)C(C)c2cncs2)CC1 (stereo not given)	0.825
CC(NC(=O)CSCC#N)c1ccccc1 (stereo not given)	55.5
CCN(CC)CCN(C)Cc1cn(C)nc1-c1ccc2c(c1)OCCO2	39.4
CCN(Cc1cccnc1)CC1(C)Cc2c(N)nc(N)nc2O1 (stereo not given)	4.57
Cc1ccc2c(c1)C(NC(C)C)CC21CCNCC1 (stereo not given)	-46.4
Cc1cnn(CC2CN(Cc3nc(C)c(C)o3)CCO2)c1 (stereo not given)	11.4
CCC(=O)N1CCN(Cc2cnc(C)nc2)[C@H]2CS(=O)(=O)C[C@H]21	53.1
Cn1ccnc1CN1CCC2(CC(=O)N(c3cccc(F)c3)C2)C1 (stereo not given)	25.3
O=C(NCc1cccs1)[C@H]1CC[C@@H]2[C@@H](CCN2C2CCC2)O1	-4.88

SMILES	INHIBITION [%]
c1ccc(Oc2nccc3occc23)c(CN2CCCCC2)c1	48.8
CN(CC1(O)CCCN(c2ccccn2)C1)C(=O)CC1CCOCC1 (stereo not given)	-51.4
Fc1cnc(N2CCN3C[C@H](Oc4cccnc4)C[C@H]3C2)nc1	82.2
CC(C)N(C)Cc1nnc2n1CCN(Cc1ccncc1)CC2	1.28
CCc1ccc(CN2CCC3(CC2)C(=O)N(C)CCN3CC2CC2)cc1	-17.1
Cn1ncc2c1NC(=O)CC2c1ccccc1Cl (stereo not given)	54.5
Cc1ccc(CN2C(=O)CCC23CCC(NC2CCOC2)CC3)cc1 (stereo not given)	35.8
OCc1ccc(-c2c(-c3ccccc3)ncn2CCN2CCOCC2)o1	53.3
CCOc1ccc(C#N)cc1NC(=O)N1CCC(n2cncn2)CC1	-31.4
COc1ccc2cc(CN(C)CCN3CCCCC3=O)c(=O)[nH]c2c1	-15.1
CCC(C)NS(=O)(=O)c1ccc(C(=O)N(C)C2(C#N)CCC2)cc1 (stereo not given)	46.3
CC(=O)N1CCCC(c2ccccn2)C1 (stereo not given)	15.9
Cn1cc(NC(=O)C2CC(c3ccccc3)C2)ccc1=O (stereo not given)	-5.1
CCNc1ccnc(NCc2cn3nc(C)sc3n2)n1	-49.3
O=C(Nc1ccc(F)cc1)N1C[C@@H]2C[C@H](C(=O)N3CCOCC3)[C@H](C1)O2	1.58
Cc1nc(CN2CCCC(N(C)Cc3cnn(C)c3)C2)no1 (stereo not given)	5.48
Cc1nnc2n1CCN(Cc1csc(CC(=O)N(C)C)n1)C2	16.7
CCC1(O)CCCN(c2ncnc3c2c(C)nn3C)C1 (stereo not given)	13.7
O=C(NCCN1CCCCC1CO)c1cc(-c2ccccc2)on1 (stereo not given)	-7.81
CNC(=O)[C@H]1C[C@@H]2CN(S(=O)(=O)c3cccc(C)c3)C[C@@H]2N1C	50.7
CCN(CC1CCOC1)C(=O)c1ccccc1N1CCOCC1 (stereo not given)	26.8
CC(C)c1nc(C2CCCN2CCS(=O)(=O)c2ccccc2)no1 (stereo not given)	-12.6
